# The panel holds about 79,000 compounds, 15% with a hit somewhere; the sample as a whole holds those more often. Unmarked numbers belong to inactive results. The source made the active and inactive calls. No stated cut-off is given here; in the data, active means growth inhibition above about 70%; inactive means the rest.
# Tests used:
# [1] = NCI Yeast Anticancer Drug Screen. Data for the rad50 strain (AID 155);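 further: 0% = growth of vehicle-only cultures of the same strain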; settings: S. cerevisiae rad50 strain growth inhibition, hits give high values
# Method in brief: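 Inhibition values express reduced yeast growth in compound-treated cultures relative to vehicle-treated controls.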
# [2] = NCI Yeast Anticancer Drug Screen. Data for the mec2-1 strain (AID 157); settings: S. cerevisiae mec2-1 strain, hits give high values
# Method in brief: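 Test agents were screened against the mec2-1 yeast strain, with defined DNA repair or cell cycle alteration. Growth was scored as inhibition against vehicle-only controls.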
# [3] = NCI Yeast Anticancer Drug Screen. Data for the sgs1 mgt1 strain (AID 161);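 further: 0% = growth of cultures given vehicle only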; settings: S. cerevisiae sgs1 mgt1 strain, hits give high values
# Method in brief: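 Read-out: growth inhibition vs vehicle controls. Cells: mutant yeast strain deficient in DNA damage repair.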
# [4] = NCI Yeast Anticancer Drug Screen. Data for the cln2 rad14 strain (AID 165);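 further: 0% = growth equal to vehicle treated cultures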; settings: S. cerevisiae cln2 rad14 strain, hits give high values
# Method in brief: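 Growth of compound-exposed yeast (cln2 rad14 genotype) measured and expressed as inhibition relative to vehicle.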
# [5] = NCI Yeast Anticancer Drug Screen. Data for the bub3 strain (AID 167); settings: S. cerevisiae bub3 mutant strain, hits give high values
# Method in brief: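 Steps: expose the mutant yeast strain to compound; grow alongside vehicle-treated cultures; measure growth; express inhibition against the vehicle cultures.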
# [6] = NCI Yeast Anticancer Drug Screen. Data for the mlh1 rad18 strain (AID 175); settings: S. cerevisiae mlh1 rad18 strain growth inhibition, hits give high values
# Method in brief: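 In this whole-cell yeast screen, a strain with altered DNA damage repair is challenged with compound, and its growth is measured against matched vehicle-treated controls.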
# [7] = at 5.0 µM (retest, dose inferred, filed as 0.5)
# [8] = at 50.0 µM (retest, dose inferred, filed as 5.0)
SMILES,"growth inhibition [1, 7] [%]","growth inhibition [1, 8]",growth inhibition ([1]; at 50.0 µM),"growth inhibition [2, 7] [%]","growth inhibition [2, 8]",growth inhibition ([2]; at 50.0 µM),"growth inhibition [3, 7] [%]","growth inhibition [3, 8]",growth inhibition ([3]; at 50.0 µM),"growth inhibition [4, 7] [%]","growth inhibition [4, 8]",growth inhibition ([4]; at 50.0 µM),"growth inhibition [5, 7] [%]","growth inhibition [5, 8]",growth inhibition ([5]; at 50.0 µM),"growth inhibition [6, 7] [%]","growth inhibition [6, 8]",growth inhibition ([6]; at 50.0 µM)
CN(C)CC(=O)OCC[N+](C)(C)C,-3,-2%,-22.1%,-6,-5%,-15.1%,-3,-3%,-12.7%,-15,-10%,56.4%,6,30%,15.4%,-4,1%,-15.9%
CC(=O)N(c1ccccc1)C(C)C,6,14%,-5.75%,6,0%,-10.2%,1,1%,-9.75%,-1,-5%,44.4%,10,79% (active),-1.65%,14,10%,9.8%
O=S(=O)(NC(=S)Nc1ccccc1)c1ccc(Br)cc1,-4,24%,42.9%,-3,50%,47.1%,7,53%,37.5%,-1,2%,79.5% (active),-3,42%,67.8%,21,68%,65.8%
COC(=O)N/N=C(\C)C(CN1CCOCC1)C(c1ccccc1)c1cc2ccccc2oc1=O (stereo not given),10,57%,-0.75%,-4,56%,7.15%,14,64%,-5.55%,14,70% (active),10.9%,21,74% (active),8.15%,7,61%,2.25%
COC(=O)N1C2C=CC(=O)C(C=C2)N1C(=O)OC (stereo not given),-3,30%,33.9%,2,38%,53.2%,0,58%,47%,1,23%,36.4%,-1,34%,60.6%,18,79% (active),85% (active)
CCCCC(CC)CCC(C)OC(=O)C(O)c1ccccc1 (stereo not given),-1,86% (active),61.8%,-6,87% (active),86.7% (active),-4,85% (active),83% (active),1,82% (active),32.5%,1,88% (active),75.5% (active),-4,90% (active),87.8% (active)
O=C1c2ccccc2C(=O)c2cc(O)ccc21,34,91% (active),84.8% (active),-13,77% (active),56.1%,2,82% (active),69%,11,54%,64.4%,44,84% (active),80.3% (active),15,87% (active),85% (active)
CN(C)N=Nc1ccc(-c2ccccc2)cc1,24,95% (active),87.8% (active),42,92% (active),78.3% (active),6,60%,81.8% (active),30,85% (active),74.2% (active),37,64%,86.5% (active),38,89% (active),84.5% (active)
COc1cc(OC)c(C2CC(C)(OC)Oc3cc4c(cc32)OCO4)c(OC)c1 (stereo not given),4,10%,4.35%,6,3%,17.1%,2,12%,3.8%,5,-4%,5.45%,0,-1%,-2.6%,5,19%,27.9%
COc1ccc(CSC(=S)Nc2ccc(Cl)c(C(F)(F)F)c2)cc1,27,30%,89.7% (active),15,16%,90.2% (active),43,49%,89% (active),44,38%,88.7% (active),47,63%,88.3% (active),17,21%,87.2% (active)

# Reference: PubChem BioAssay (NCI)
